Screening results as filed in PubChem.
Sampled rows, rich in hits. Any-hit rate of the full collection: about 5.7%.
DRD3 antagonist: qHTS of D3 Dopamine Receptor Antagonist: qHTS; D(3) dopamine receptor (Homo sapiens), P35462; D3R cells, DiscoveRx beta-arrestin luminescence, antagonist mode; active compounds read low; max response, negative = inhibition, %; 360,000 compounds, 2.5% hits; AID 652054, 2013; in the data active = max response below about -50%; inconclusive = no clear call, values can overlap the other calls; also: % is scaled to controls: 0 for no effect and ±100 for the full control effect
Target sequence (P35462 whole entry, looked up): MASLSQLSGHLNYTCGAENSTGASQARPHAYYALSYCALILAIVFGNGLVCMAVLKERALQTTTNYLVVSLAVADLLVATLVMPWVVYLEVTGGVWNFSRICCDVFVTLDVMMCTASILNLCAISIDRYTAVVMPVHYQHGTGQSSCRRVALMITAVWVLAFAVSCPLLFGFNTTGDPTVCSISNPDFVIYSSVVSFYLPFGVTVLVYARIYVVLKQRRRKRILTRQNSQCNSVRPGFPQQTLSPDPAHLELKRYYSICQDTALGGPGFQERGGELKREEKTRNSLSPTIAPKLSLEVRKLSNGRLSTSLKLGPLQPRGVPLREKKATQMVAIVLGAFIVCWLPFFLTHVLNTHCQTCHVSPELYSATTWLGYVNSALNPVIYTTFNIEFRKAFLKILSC
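Cells plated overnight at 1500 cells/well, then exposed to library compounds with dopamine controls for 90 minutes at 37 degrees C. DiscoveRx reagent added for 30–60 minutes at room temperature; luminescence read, quantitative HTS format.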
ClpP mod: qHTS Assay for Activators of ClpP; 340,000 compounds, 1.9% hits; Potency, µM (top dose mostly 57.5 µM), for inactives: at the highest dose activity change, negative = active; purified B. subtilis ClpP, FRET peptide cleavage, 20 min; ATP-dependent Clp protease proteolytic subunit (Bacillus subtilis (strain 168)), P80244; active = well fitted falling curve with a large enough effect; inconclusive = small, poorly fitted or top-dose-only effect; inactive = no such curve, though single readings can be large or run the other way; also: potency is read from the fitted curve at half-maximal effect; the source files actives as falling curves though it sought activators and does not explain the sign; nearly all actives have a fitted effect of over 65% in size
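FRET quenching reversal measured ClpP activation: 10 microg/mL B. subtilis ClpP at pH 8 with the FRET-FV decapeptide, read at 430 nm after 320 nm excitation. The 20-min minus 0-min signal was scaled between DMSO/no-enzyme wells and ADEP (5.8 microM final).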
GLP1R inv ag: qHTS of GLP-1 Receptor Inverse Agonists (Inhibition Mode) | 410,000 compounds, 1.6% hits | HEK293 GLP-1R CRE-luciferase, luminescence, 24 h; GLP-1R form is constitutively active | Glucagon-like peptide 1 receptor (Homo sapiens), P43220 | Potency, µM (highest dose often 38.3 µM), without a hit: top-dose activity change, negative = inhibition, usual class: inhibitors; also: potency is read from the fitted curve at half-maximal effect; % is scaled to controls: 0 for no effect and ±100 for the full control effect; nearly all actives have a fitted effect of over 55% in size
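Constitutively active GLP-1R drives a cAMP-responsive luciferase in stably transfected HEK293 cells; test compounds are added after overnight (12 h) attachment and left 24 hr, and signal loss in luminescence marks inhibition.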
GLP1R cytotox: qHTS of GLP-1 Receptor Inverse Agonists: Cytotox Screen; HEK293 cAMP-luciferase reporter cells, luminescence, 24 h; Potency, µM (top dose mostly 38.3 µM), for the others: top-dose activity change, negative = inhibition, most hits filed as inhibitors; 410,000 compounds, 0.13% hits; AID 624418, 2012;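 also: loss of luciferase light is scored as toxicity; potency is read from the fitted curve at half-maximal effect; % is scaled to controls: 0 for no effect and ±100 for the full control effect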
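Quantitative HTS format, 1536 wells, 200 cells/uL seeded. Compounds: 23 nL, 24 h, 37 °C. Detection: luciferase reagent, luminescence at 12 min RT; decreased signal taken as cytotoxic.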
GLP-1R agonist: qHTS of GLP-1 Receptor Agonists; HEK293 GLP-1R CRE-luciferase, luminescence, 4-6 h; cells express a hypersensitive GLP-1R form; Potency, µM (doses to about 45.6 µM), without a hit: top-dose activation, most hits filed as activators; 380,000 compounds, 0.007% hits; AID 624172, 2012; also: potency is read from the fitted curve at half-maximal effect; % of control where 0% means no effect
DRD3 agonist: qHTS of D3 Dopamine Receptor Agonist: qHTS; D(3) dopamine receptor (Homo sapiens), P35462; D3R DiscoveRx beta-arrestin cells, luminescence, 90 min; max activation, %; 410,000 compounds, 0.58% hits; in the data active = max activation above about 30%; also: 0% is about no effect
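Cells at 1500/well, incubated overnight, then treated with pinned compounds (dopamine as control) for 90 min at 37 degrees C. DiscoveRx reagent added for 30 - 60 minutes at room temperature; luminescence read.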
* hit, by the source's call; ? = inconclusive; nt = no result given; [ ] = another dose, or the depositor's remark. Unless noted, calls follow the shape of the dose curve; as a rule, active = well fitted curve in the direction sought with a large enough effect; inconclusive = small, poorly fitted or top-dose-only effect, or another doubt; inactive = no such curve, though single readings can be large; an effect the other way counts as inactive or inconclusive.

SMILES	DRD3 antagonist	ClpP mod	GLP1R inv ag	GLP1R cytotox	GLP-1R agonist	DRD3 agonist
O=C(c1ccc(F)cc1)N1CCOCC1	0	0%	29%	5%	-4%	2
N#Cc1nc(-c2ccccc2F)oc1NCCN1CCOCC1	-2	4%	17%	-8%	11%	2
COc1ccc2[nH]c(=O)c(CN(C)C(=O)COc3ccccc3)cc2c1	8	32µM*	-2%	1%	0%	8
O=C(Nc1ccccc1)C1C2CCC3C(CCC21)C3(Cl)Cl (stereo not given)	-23	2%	6.3µM*	-16%	-4%	-9
COc1ccc(C(=O)/C(=C/c2cccs2)c2nc3ccccc3o2)cc1	?	-1%	11µM*	5%	-1%	0
Cc1ccc2nc(-c3ccc(SCC(=O)Nc4nc(C)cs4)nc3)[nH]c2c1	-6	7.9µM*	5%	2%[1.53 µM]	-1%	-3
O=C(OCCN1CCCCC1)c1c[nH]c2ccccc12	-57*	0%	1%	-2%	25%	0
O=C(c1ccccc1)N1CCN(CC2CC=CCC2)CC1 (stereo not given)	-60*	1%	7%	-2%	4%	-4
COc1cc2cc(C#N)c(SCC(=O)N3CCOCC3)nc2cc1OC	16	-27%	101%	-11%	24%	7
O=C(NC(c1ccc(Cl)cc1)c1cnccn1)C1CCN(Cc2ccccc2)CC1 (stereo not given)	19	0%	-11%	1%	11%	-15
CCSc1nc(N2CCCCC2)c2c(c1C#N)CCCC2	4	?	2%	1%	-7%	11
O=C(Nc1ccc(S(=O)(=O)NC2=NCCCCC2)cc1)c1cccc(OC(F)F)c1	2	0%	-17%	-13%	-1%	1
COc1cc(/C=C/C(=O)OCC(=O)Nc2nnc(-c3ccccc3)o2)cc(OC)c1OC	-11	18µM*	6%	8%	-19%	0
O=C1C2C(c3ccccc3)CC=CC2[C@H](c2ccc(C(F)(F)F)cc2)N1Cc1ccccc1 (stereo not given in full)	0	-1%	?	?	1%	1
C[C@H]1Cn2cnc(C(=O)Nc3ccccc3)c2C(=O)N1	32	0%	46%	-6%	3%	8
O=C(Cn1ncc2c3ccccc3n(Cc3ccccc3F)c2c1=O)NCc1ccccc1Cl	nt	-1%	8%	0%	nt	-10
O=C(c1cccc([N+](=O)[O-])c1)N1CCN(C/C=C/c2ccccc2)CC1	-11	nt	-22%	?	11%	32*
CCCCCn1c(=O)[nH]c2cc(C(=O)NCCN3CCC(C)CC3)ccc2c1=O	6	-1%	13%	6%	-1%	-28
COc1ccc(/C(C)=N\Nc2nc(-c3ccc(Cl)cc3)cc(C(F)(F)F)n2)cc1OC	34	3%	15%	-9%	2%	45*
O=C1[C@H]2[C@@H](c3ccc(Cl)cc3)N3C(=O)N(c4cccc(Cl)c4)C(=O)[C@@]3(Cc3ccc(Cl)cc3)[C@H]2C(=O)N1C1CCCCC1	-8	-2%	4µM*	-16%	-6%	-18
Cc1ccc2c(c1)sc(C)[n+]2CCCS(=O)(=O)[O-]	-86*	nt	-2%	2%	4%	-22
CCCCCCCCSC1=CC(=O)C(OC)=C(OC)C1=O	-106*	-2%	2%	5%	-5%	-13
CCc1ccc(S(=O)(=O)Nc2cccc(-c3ccc(N4CCOCC4)nn3)c2)cc1	nt	-1%	-5%	9%	nt	6
